HP1b chromo inh = HP1-beta chromodomain-methylated histone interaction inhibition; P83916; AlphaScreen HP1-beta / biotin-H3K9me3 peptide binding; Potency, µM (doses to about 114 µM), actives largely listed as inhibitors; 0.56% of 390,000 active; also: nearly all actives have a fitted effect of over 70% in size
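HP1-beta protein (50 nM final) preincubated 30 min at room temperature with biotinylated H3(1-18)K9me3 peptide (50 nM) in PBS pH 7.4, 0.01% Tween-20, then compound added for 30 min. AlphaScreen streptavidin donor/nickel chelate acceptor beads (10 ug/mL final), 30 min dark, luminescence read.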
TDP1 inh = inhibitors of human tyrosyl-DNA phosphodiesterase TDP1 | Q9NUW8 | recombinant TDP1, AlphaScreen DNA substrate cleavage | Potency, µM (series often up to 130 µM), actives largely listed as inhibitors | 0.28% of 350,000 active | AID 485290; also: nearly all actives have a fitted effect of over 40% in size
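Steps: enzyme plus compound, 15 min RT; add biotin/phosphotyrosine-FITC oligonucleotide (15 nM final), react 5 min; add donor/acceptor beads (10 ug/ml final), 10 min; read AlphaScreen. Tdp1 at 1 nM final.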
G9a inh = G9a (human) methyltransferase inhibition; Q96KQ7; 8.8% of 350,000 active; Potency, µM (titrated, usually from 102 µM), hits mostly inhibitors; G9a H3K9 monomethylation, AlphaScreen, 2 h; also: nearly all actives have a fitted effect of over 75% in size
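Using a bead-based AlphaScreen, monomethylated H3K9 product from 2 h room-temperature reactions (G9a 20 nM, peptide 500 nM, SAM 20 uM) was detected with 0.5 ug/mL rabbit anti-H3K9me1 antibody.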
BAZ2B inh = blocks human BAZ2B. Potency, µM (highest dose often 114 µM), usual class: inhibitors. Q9UIF8. AID 504333. 4.4% of 360,000 active. AlphaScreen BAZ2B-H3K14Ac peptide displacement; also: nearly all actives have a fitted effect of over 60% in size
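Inhibition is scored as reduced AlphaScreen emission. The BAZ2B/b-H3(5-23)K14Ac complex (50 nM each) in PBS pH 7.4, 0.01% Tween-20 meets compound (up to 110 uM) for 30 min at RT before bead addition.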
Sfp PPTase inh = inhibitors of Bacillus subtilis Sfp phosphopantetheinyl transferase; 3.5% of 310,000 active; Biochemical Sfp PPTase activity, qHTS; Q9F4F7; AID 1490; Potency, µM, most hits filed as inhibitors;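 also: the enzyme is Sfp with the accession as filed and its product quenches rhodamine fluorescence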
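After 15 min at room temperature with compound, 15 nM Sfp received 5 uM rhodamine-CoA plus 12.5 uM BHQ-2-ybbR (50 mM Hepes pH 7.6, 10 mM MgCl2). Rate came from the fluorescence difference over 30 min, ex 525/em 598 nm.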
JMJD2A Tudor = JMJD2A Tudor domain (human) inhibition. O75164. AlphaScreen JMJD2A-Tudor / H3K4me3 peptide binding. Potency, µM (series often up to 114 µM), usual class: inhibitors. 4.4% of 390,000 active; also: nearly all actives have a fitted effect of over 50% in size
Hits are given with their value; . = inactive; ? = inconclusive; / = no result shown; ! = not confirmed by another sample; [ ] = dose if it differs, or a comment. Sampled rows, rich in hits. Any-hit rate of the full collection: about 12%. Calls follow the shape of the dose curve; as a rule, active = well fitted curve in the direction sought with a large enough effect; inconclusive = small, poorly fitted or top-dose-only effect, or another doubt; inactive = no such curve, though single readings can be large; an effect the other way counts as inactive or inconclusive.

SMILES	HP1b chromo inh	TDP1 inh	G9a inh	BAZ2B inh	Sfp PPTase inh	JMJD2A Tudor
Cc1ccc(SCCc2cc[n+](CC(=O)c3ccccc3)cc2)cc1	.	.	?	.	.	.
CC/C(=N/NC(=O)c1ccccc1O)c1c(C)[nH]n(-c2ccccc2)c1=O	.	/	/	/	/	.
C#CCOCCOCCOCCNc1nc(N2CCN(C(=O)C([C@@H](C)O)n3cc([C@@H](N)CCCCN)nn3)CC2)nc(N2CCN(C(=O)[C@H](CCC(=O)O)n3cc([C@@H](N)CCCCN)nn3)CC2)n1 (some centres undefined)	.	.	/	/	/	?
CC(C)CN(CC(C)C)c1ccc(/C=N/n2cnnc2)cc1[N+](=O)[O-]	?	.	?	?	.	45µM
C(=N\Nc1ccc(-n2ccnc2)nn1)/c1ccccc1	.	.	.	?	89µM	.
CC(C(=O)Nc1ccc(F)c(F)c1)N1CCN(C)CC1 (centres undefined)	35µM	/	?	22µM	?	3.2µM
CCOc1ccc(N2CC(=O)N(c3ccc(OCC)cc3)CC2=O)cc1	.	.	/	.	.	.
Cc1cc(OCC(=O)N2CCOCC2)ccc1NC(=O)c1ccccc1C	.	.	.	.	.	.
C=CCN1/C(=C2/SC(=S)N(C)C2=O)Sc2ccccc21	/	.	40µM	?	.	/
N#CC(C#N)C(c1ccsc1)c1c(-c2ccccc2)[nH][nH]c1=O (centres undefined)	.	.	.[12.7 µM]	.	.	.[11.4 µM]
Cc1cc(C)n2nc(CC(=O)NCc3ccc(F)cc3)nc2n1	.	.	?	.	.	71µM
CC(C)N1CCC(N2CCN(C3CCCC3)CC2CCO)CC1 (centres undefined)	.	.	/	.	.	.[11.4 µM]
COc1ccccc1NC(=O)CSCc1cc(=O)c2cccc(Cl)c2[nH]1	.	.	.	.	/	.
Cc1[nH]c2ccccc2c1-c1nc(N)sc1C	.	/	70.8µM	?	.	.
CC1(c2ccccc2)CC(C)(C)N(C(=O)c2ccccc2Cl)c2ccccc21 (centres undefined)	.	/	.	.	/	.
CCOC(=O)c1c(N)sc(-c2ccccc2)c1C	?	.	8.91µM	.	?	?
Cc1cc(SCC(=O)Nc2ccccc2)nc(C)n1	.	.	.	.	.	.
CC1CCCC(C)N1S(=O)(=O)c1ccc(NC(=O)CNCC2CCCO2)cc1 (centres undefined)	.	.	8.9µM	56µM	.	18µM
COc1ccc(CN2C(=O)c3cccnc3C2Nc2cc(Cl)c(OC)cc2OC)cc1 (centres undefined)	?	.	44.7µM	50.1µM	.	35.5µM
Cc1ccc(/C=C2\SC(=S)N(c3cccnc3)C2=O)cc1	.	.	.	?	.	.
Cc1sc(NC(=O)CN2CCOCC2)c(C#N)c1C	.	.	.	.	.	.
CCn1c(SCC(=O)Nc2ccccc2)nc2c1c(=O)n(C)c(=O)n2C	.	.	.	.	.	.
COc1ccc(C(=O)COC(=O)CN2C(=O)C3C4CCC(C4)C3C2=O)cc1 (centres undefined)	.	.[0.0935 µM]	.	.	.	50µM
Cc1cc(C(=O)NCC(=O)Nc2c(C)cccc2C)c(C)o1	.	.	.	.	.	.
O=C1CSCc2nc3ccccc3n21	.	/	/	/	/	20µM
SMILES	HP1b chromo inh	TDP1 inh	G9a inh	BAZ2B inh	Sfp PPTase inh	JMJD2A Tudor
COc1ccc(Br)c(C(=O)N2CCN(S(=O)(=O)c3cccs3)CC2)c1	.	.	.	89µM	.	.
CCOC(=O)C1CCN(C(=O)Nc2ccc3c(c2)nc(C)n3C)CC1	.	.	?	.	.	.
CC1=NNC(=O)/C1=C\c1cn(-c2ccccc2)nc1-c1cccs1	.	.	10µM	?	31.6µM	?
O=S(=O)(c1ccc2c(c1)OCCO2)N1CCN(S(=O)(=O)c2cccc[n+]2[O-])CC1	/	.	/	/	/	.
Cc1nc(SCC(=O)c2cccs2)c2oc3ccccc3c2n1	.	.	.[12.7 µM]	.	79µM	.
CC1=C(C(=O)Nc2ccc(C)cc2C)C(c2ccccc2F)n2nc(SCC(=O)c3ccc(C)cc3)nc2N1 (centres undefined)	.	.	.	.	/	.
Cc1ccc(Cn2c(Sc3ncccn3)nc3c2c(=O)[nH]c(=O)n3C)cc1	.	.	.	.	.	.
c1ccc2c(c1)oc1c(NCC3CCCO3)ncnc12 (centres undefined)	.	.	/	.	.	.
CS(=O)(=O)N1CCC2(CC1)CN(c1ccc(-c3ccccc3)cc1)C2	/	/	.[12.7 µM]	/	.	/
CCNc1ncc2nc(-c3ccc(OC)cc3)c(=O)n(CCc3ccccc3)c2n1	/	/	.[0.501 µM]	/	.	/
Cc1ccc(N=Nc2c(N)nn3c(N)c(C#N)c(C)nc23)cc1	.	.	.	.	.	56µM
C#CCSc1nnnn1-c1ccc(OCC)cc1	.	.	50µM	.	.	.
Cc1cc(C)nc(SCCN2CCCCC2)n1	.	/	/	/	/	.
Cc1ccc(NC(=O)CNC(=O)c2cccs2)nc1	.	.	.	.	/	.
CCOc1ccc(C(=O)CSCCC(=O)O)cc1	.	.	31.6µM	/	25.1µM	.
COc1ccc2cc(C(c3nnnn3CC3CCCO3)N3CCOCC3)c(=O)[nH]c2c1 (centres undefined)	.	.	.	.	.	.
CCCc1cc(=O)[nH]c(SCC(=O)Nc2sc3c(c2C#N)CCC(C)C3)n1 (centres undefined)	.	.	50µM	.	.	?
Cc1cccc(NC(=O)C(=O)C2C(=O)Nc3ccccc32)c1 (centres undefined)	.	.	45µM	.	.	.
CN(C)c1ccc(C(=O)/C=C/c2ccco2)cc1	.	.	12.6µM	50.1µM	50.1µM	.
COc1cc2oc(=O)cc(-c3ccc(-c4cccc(N)c4)cc3)c2c(OC)c1OC	/	.	28.2µM	/	.	/
CC(C)C(=O)OCC(=O)[C@@]12OC(C3CCCCC3)O[C@@H]1CC1C3CCC4=CC(=O)C=C[C@]4(C)C3[C@@H](O)C[C@@]12C (some centres undefined)	/	/	.[12.7 µM]	/	.	/
CC(CCC(=O)O)C1CCC2C3CC[C@@H]4CCCC[C@@]4(C)C3CC[C@@]12C (some centres undefined)	/	/	/	/	.	/
O=C(Nc1cccc(NC(=O)c2nccc3ccccc23)c1)c1ccco1	.	.	45µM	.	.	.
Cc1cc(N)c2ccccc2[n+]1CCCCCCCCCCCCCC[n+]1c(C)cc(N)c2ccccc21	/	.	0.4µM	/	/	/
CN(C)C(=S)Nn1c(-c2ccccc2)nc2ccccc2c1=O	.	.	.	.	.	.
COCCCN(C(=O)c1cc(-c2ccco2)nc2ccccc12)c1c(N)n(Cc2ccccc2)c(=O)[nH]c1=O	.	/	44.7µM	?	/	?
CCCCc1cc(=O)oc2cc(C)cc(OCC(=O)Nc3ccccn3)c12	.	.	.	.	.	.
